The results in this text go back to PubChem BioAssay (NCATS).

Molecules are shown by their SMILES. Inconclusive results are not listed. Values without a mark were called inactive. Calls of active or inactive are those of the source. Calls follow the shape of the dose curve; as a rule, active = well fitted cell-killing curve with a large enough effect; inconclusive = small, poorly fitted or top-dose-only effect, or effect the other way; inactive = flat fitted curve, though single readings scatter. Where a SMILES comes first, the peptide text is derived from it. [ ]: non-standard residue; d: D form.
% is scaled to controls: 0 for no effect and ±100 for the full control effect.

This assay concerns CAOV3. Briefly: Primary qHTS to identify gynecologic anti-cancer compounds using libraries of approved drugs and bioactive compounds (AID 1345084). Also: nearly all actives have a fitted effect of over 55% in size. The following applies: Gynecologic cancer cell panel viability, ATPlite luminescence, 48 h; series mostly up to 57.5 µM; activity change, negative = cytotoxicity: at the top concentration. The method, boiled down: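 In this quantitative HTS, cell killing is estimated from loss of ATP-dependent luciferase light. Cells see five compound concentrations over a 48 h exposure.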
As to `COc1ccc(C(OC2OC(CO)C(O)C(O)C2O)C(C)O)cc1` (stereo not drawn), the “activity change, negative = cytotoxicity” value was 5.77% [at 38.5 µM].
Still for that read-out and setting: the figure for `CCOC(=O)N1CCC(NCCNC(=O)c2ccccc2C)CC1` is 11%; for `CCC(C)C(=O)O[C@@H]1[C@@H](O)[C@@H](O[C@H]2O[C@H](CO)[C@@H](O)[C@H](O)[C@H]2O)O[C@H](CO)[C@H]1O` (stereo partly drawn) it is -3.23% [at 25.3 µM].
Still for that read-out and setting: the figure for `Nc1ncnc2c1ncn2[C@H]1CCCO1` is 18.6%; for `COc1cc(-c2cccc(O)c2)cc2c1OCO2` it is 6%; for `Nc1nc(CC(=O)Nc2ccc(CCNCC(O)c3ccccc3)cc2)cs1` (stereo not drawn) it is 19.4%.
As to `O=C(/C=C/c1c(C(=O)O)[nH]c2cc(Cl)cc(Cl)c12)Nc1ccccc1`, the “activity change, negative = cytotoxicity” value is 37.4%.
As for `CC1CCC2C(C)(C)C(O)CCC2(C)C12Cc1c(O)cc3c(c1O2)CN=C3N` (stereo not drawn), the “activity change, negative = cytotoxicity” value is -4% [at 38.5 µM].
Same read-out and setting: the figure for `CC[C@H]1OC(=O)C[C@@H](O)[C@H](C)[C@@H](O[C@@H]2O[C@H](C)[C@@H](O)[C@H](N(C)C)[C@H]2O)[C@@H](CCN2C[C@H](C)C[C@H](C)C2)C[C@@H](C)C(=O)/C=C/C(C)=C/[C@@H]1CO[C@@H]1O[C@H](C)[C@@H](O)[C@@H](OC)[C@H]1OC` is -4.4%; for `C[C@]12C=CC(=O)C=C1CC[C@@H]1[C@@H]2[C@@H](O)C[C@@]2(C)[C@H]1CC[C@]2(O)C(=O)COC(=O)CCC(=O)O` it is -6.43%.
On to `CC(C)=CCc1ccc(Oc2c(O)cc(C)cc2CO)c(C(=O)O)c1O`, for which the “activity change, negative = cytotoxicity” value was 7.3% [at 38.5 µM].
With `NS(=O)(=O)NCCNc1nonc1C(=Nc1ccc(F)c(Br)c1)NO`, the Potency entry is “inactive”.
Regarding `CCC(=O)NS(=O)(=O)c1ccc(-c2c(-c3ccccc3)noc2C)cc1`, the “activity change, negative = cytotoxicity” value is 23.1%.
Consider `CC(=O)OC1C(O)C(C)=C(CCC(C)CC(=O)O)C2(C)CCCC(C)(C)C12` (stereo not drawn), for which the “activity change, negative = cytotoxicity” value is 1.95% [at 38.5 µM].
Consider `COC1=CC(=O)O[C@@H](/C=C/c2ccccc2)[C@@H]1O`, for which the “activity change, negative = cytotoxicity” value was 7.78%.
`C[C@@H]1O[C@@H](O[C@@H]2[C@@H](O)[C@@H](O)[C@H](O[C@@H]3[C@@H](O)[C@@H](O[C@]4(CO)O[C@H](CO)[C@@H](O)[C@@H]4OC(=O)/C=C/c4ccc(O)cc4)O[C@H](CO)[C@H]3OC(=O)/C=C/c3ccc(O)cc3)O[C@H]2C)[C@H](O)[C@H](O)[C@H]1O`: the activity change, negative = cytotoxicity was 16.9% [at 11.6 µM].
Same read-out and setting: the figure for `COC(=O)[C@@H]1C2CC3c4[nH]c5ccccc5c4CCN3CC2CC[C@@H]1O` (stereo partly drawn) is 13.6%.
For the compound `C[C@@H]1O[C@@H](O[C@H]2[C@H](OC(=O)[C@]34CCC(C)(C)C[C@H]3C3=CCC5[C@@]6(C)CC[C@H](O[C@@H]7O[C@H](CO[C@@H]8OC[C@H](O)[C@H](O)[C@H]8O)[C@@H](O)[C@H](O)[C@H]7O)C(C)(C)C6CC[C@@]5(C)[C@]3(C)C[C@H]4O)OC[C@@H](O)[C@@H]2O)[C@H](O)[C@H](O)[C@H]1O[C@@H]1OC[C@H](O)[C@H](O[C@@H]2OC[C@@H](O)[C@H](O)[C@H]2O)[C@H]1O` (stereo partly drawn), the activity change, negative = cytotoxicity is -15.5% [at 6.55 µM].
Regarding `CC(=O)N[C@H](Cc1ccc(O)cc1)C(=O)N[C@H](CCCN=C(N)N)C(=O)N[C@H](Cc1ccccc1)C(N)=O` (Ac-[dY]-[dR]-[dF]-NH2), the “activity change, negative = cytotoxicity” value was 13.6%.
`CC(NCc1ccc(OCc2cccc(F)c2)cc1)C(N)=O` (stereo not drawn): the “activity change, negative = cytotoxicity” value was -14.8%.
The same measure, in the same setting: the figure for `Cc1coc2c1CC1OC1(C)CCC1OC1(C)C2` (stereo not drawn) is 1.82%.
Same read-out and setting: the figure for `C[C@]12CCC[C@](C)(C(=O)O)C1CCC13C=C(CO)C(CCC12)C3` (stereo partly drawn) is 6.6% [at 38.5 µM]; for `COc1cc(/C=C/C(=O)OC(C)(C)C(OC2OC(CO)C(O)C(O)C2O)C(=O)OCc2ccc(OC3OC(CO)C(O)C(O)C3O)cc2)ccc1O` (stereo not drawn) it is 3.78% [at 25.3 µM].
Still for that read-out and setting: the figure for `COc1cc2c(cc1OC)CN(C(=O)[C@@H](NCc1ccncc1)C(C)(C)C)CC2` is 5.5%; for `O=C1NCc2nc3ccccc3c(=O)n2C1Cc1c[nH]c2ccccc12` (stereo not drawn) it is 0.474% [at 38.5 µM]; for `CC1=CC(=O)CC(C)(C)C1CCC(C)OC1OC(COC(=O)c2cc(O)c(O)c(O)c2)C(O)C(O)C1O` (stereo not drawn) it is 8.43% [at 25.3 µM].
In the case of `CC1C/C=C/C=C\CCCCC(O)C/C=C/C(=O)O1` (stereo not drawn), the “activity change, negative = cytotoxicity” value is -2.15%.
On the same count and under the same terms, the figure for `CO[C@@]12CC3[C@@H]([C@@H](O)[C@@H](OC(C)=O)C4[C@](C)(COC(C)=O)CCC[C@]34C)[C@@H](C)C1=CC(=O)O2` (stereo partly drawn) is -2.3% [at 25.3 µM]; for `CC1(C)CCCC2(C)C(CO)C3CCC2C31` (stereo not drawn) it is 6.38%.
As to `O=C(O[C@H]1[C@@H]2C=CO[C@@H](O[C@@H]3O[C@H](CO)[C@@H](O)[C@H](O)[C@H]3O)[C@@H]2[C@@]2(CO)O[C@@H]12)c1ccc(O)c(O)c1`, the “activity change, negative = cytotoxicity” value was 19.3% [at 25.3 µM].
Consider `C=CC(C)(C)C12CC3C(=O)NC(Cc4cnc[nH]4)C(=O)N3C1Nc1ccccc12` (stereo not drawn), for which the “activity change, negative = cytotoxicity” value is 5.24% [at 38.5 µM].
Same read-out and setting: the figure for `C=C1C2=CC(O)C(C)C1(C)CC/C(C)=C/CCC1(C)OC1C2=O` (stereo not drawn) is 2.06% [at 38.5 µM].
Same read-out and setting: the figure for `C[C@H]1CN(C[C@H](Cc2ccccc2)C(=O)NCC(=O)O)CC[C@@]1(C)c1cccc(O)c1` is -0.241%; for `Cn1c(=O)cc(N2CCCC(N)C2)n(Cc2ccccc2C#N)c1=O` (stereo not drawn) it is 6.19%; for `CCC[C@@H]1C[C@@H](C(=O)N[C@@H]([C@H]2O[C@H](SC)[C@H](OP(=O)(O)O)[C@@H](O)[C@H]2O)[C@H](C)Cl)N(C)C1` it is 9.2% [at 25.3 µM].
Still for that read-out and setting: the figure for `COc1cc(/C=C/CO)ccc1O[C@@H]1O[C@H](CO)[C@@H](O)[C@H](O)[C@H]1O` is 21.5% [at 38.5 µM]; for `CC1(O)CCC2C(C(=O)O)=COC(OC3OC(CO)C(O)C(O)C3OC(=O)/C=C/c3ccc(O)cc3)C21` (stereo not drawn) it is -25.6% [at 25.3 µM]; for `C[C@@H](Nc1cc(NS(=O)(=O)N2CCC2)nc(SCc2cccc(F)c2F)n1)[C@@H](O)CO` it is -0.545%.
